Compound activity as filed in PubChem.
KinaseGlo FLuc: counter-screen: inhibitors of Kinase-Glo firefly luciferase. Q27757. Kinase-Glo luciferase, ATP luminescence, 8 min. Potency, µM (titrated, usually from 38.3 µM), without a hit: at the highest dose activity change, negative = inhibition, actives largely listed as inhibitors. hit rate 0.28% among 200,000; also: % is scaled to controls: 0 for no effect and ±100 for the full control effect; nearly all actives have a fitted effect of over 60% in size
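Compound is pinned into ATP-containing buffer (10 uM ATP, imidazole pH 7.2, 7 mM MgCl2). Kinase-Glo luciferase reagent is then added. Light output is recorded following an 8-min room-temperature incubation.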
ELG1 genotox: genotoxicity induction in ELG1-luciferase HEK293T cells. HEK293T ELG1-luciferase reporter, luminescence, 16 h. Potency, µM (top dose mostly 46 µM), for inactives: at the highest dose activity change, positive = activation, hits mostly activators. hit rate 1.3% among 330,000. AID 504466; also: % of control where 0% means no effect; nearly all actives have a fitted effect of over 60% in size
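Quantitative HTS format in 1536-well plates. HEK293T ELG1-luciferase reporter cells receive test compound and are incubated 16 hr at 37 °C, 5% CO2; ONE-Glo added, 30 min room temperature, then luminescence read.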
SMN2 splice up: increases expression of the SMN2 splice variant; HEK293 SMN2-luciferase splicing reporter, luminescence, 30-36 h; Potency, µM (top dose mostly 46.1 µM), without a hit: at the highest dose activity change, positive = activation, usual class: activators; hit rate 2.8% among 210,000; AID 1458; also: % of control where 0% means no effect; nearly all actives have a fitted effect of over 55% in size
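HEK293 cells carry an SMN2 minigene-luciferase reporter in which exon 7 inclusion puts luciferase in frame. Cells were seeded at 2000 cells/well, attached for 10-12 hours, then exposed to compounds for 30-36 hours at 37C before ONE-Glo luminescence.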
NPC1 promoter act: activates the NPC1 promoter. Potency, µM (highest dose often 9.22 µM), inactives show top-dose activation, most hits filed as activators. AID 485313. hit rate 2.4% among 320,000. Huh7 NPC1 promoter luciferase reporter, 24 h; also: % of control where 0% means no effect; nearly all actives have a fitted effect of over 60% in size
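Cells: Huh7 expressing luciferase under the NPC1 promoter, 1500/well. Seeded 2 h, compound added, incubated 24 h at 37 °C. Luciferase reagent, 10 min ambient, then luminescence.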
FLuc modulator: firefly luciferase modulation, counter-screen for miR-21 project | purified FLuc, Km substrates, luminescence inhibition | Potency, µM (titrated, usually from 57.5 µM), inactives show top-dose activity change, negative = inhibition, most hits filed as inhibitors | hit rate 6.9% among 360,000 | P08659 | AID 588342;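 also: plate controls were vehicle for no effect and reference inhibitor for full effect; nearly all actives have a fitted effect of over 55% in size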
Target sequence (P08659 whole entry, looked up): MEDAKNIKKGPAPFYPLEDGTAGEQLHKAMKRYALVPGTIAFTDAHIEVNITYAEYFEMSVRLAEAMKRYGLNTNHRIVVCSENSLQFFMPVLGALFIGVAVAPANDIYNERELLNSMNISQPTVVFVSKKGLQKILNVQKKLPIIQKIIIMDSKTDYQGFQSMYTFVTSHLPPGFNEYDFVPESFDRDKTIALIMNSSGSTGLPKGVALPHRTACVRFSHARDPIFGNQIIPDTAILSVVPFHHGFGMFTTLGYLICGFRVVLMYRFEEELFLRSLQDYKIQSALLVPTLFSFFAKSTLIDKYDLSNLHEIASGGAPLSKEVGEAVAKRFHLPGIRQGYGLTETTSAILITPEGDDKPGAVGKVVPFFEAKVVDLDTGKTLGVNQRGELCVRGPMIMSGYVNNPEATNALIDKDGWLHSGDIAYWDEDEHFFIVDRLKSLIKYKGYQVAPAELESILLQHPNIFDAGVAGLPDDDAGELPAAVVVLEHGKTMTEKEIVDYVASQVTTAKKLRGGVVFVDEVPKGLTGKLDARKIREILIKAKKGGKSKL
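Purified P. pyralis luciferase (10nM final) with 10uM D-luciferin and 10uM ATP (Km levels) in 50mM Tris acetate pH 7.5, 10mM Mg acetate, 0.01% Tween-20, 0.05% BSA; qHTS 6-point titration, ~60 µM downward; luminescence read.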
Rab9 promoter act: Rab9 promoter activation. Huh7 Rab9 promoter-luciferase reporter, luminescence, 24 h. hit rate 2.8% among 320,000. AID 485297. Potency, µM (highest dose often 9.22 µM), for the others: top-dose activation, negative = inhibition, actives largely listed as activators; also: % of control where 0% means no effect; nearly all actives have a fitted effect of over 60% in size
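Luminescence from Amplite-detected luciferase (10 minutes, ambient) reports Rab9 promoter activation. Before that, stable Rab9-luciferase Huh7 cells (1500/well, reduced-serum OP-MEM I plus 10% FBS) were exposed to compound for 24 hours at 37C.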
Active calls of the source: *; ? = inconclusive; . = not tested or not shown; [ ] = remark or other dose. Most compounds without a hit are left out; they make up all but 7.5% or so of the library. Calls follow the shape of the dose curve; as a rule, active = well fitted curve in the direction sought with a large enough effect; inconclusive = small, poorly fitted or top-dose-only effect, or another doubt; inactive = no such curve, though single readings can be large; an effect the other way counts as inactive or inconclusive. Potency is read from the fitted curve at half-maximal effect.

SMILES | KinaseGlo FLuc | ELG1 genotox | SMN2 splice up | NPC1 promoter act | FLuc modulator | Rab9 promoter act
COC(=O)CNC(=O)C1(CC(C)C)C=CCN1C(=O)c1ccccc1 (stereo not given) | -4% | . | ? | . | . | .
CCCn1c(C)cc(/C=C(\C#N)C(=O)OCC(=O)Nc2ccc(OC)c(Cl)c2)c1C | . | 2% | . | -1% | ? | 11%
Cc1cc(NC(=O)c2ccccc2C)ccc1NC(=O)c1ccccc1Cl | . | -5% | . | 14% | ? | 16%
COc1ccc(-c2csc(NC(=O)c3ccoc3C)n2)cc1 | 1% | ? | 14% | ? | 12µM* | ?
Cc1ccc(C)n1-n1cnc2sc(-c3ccccc3)cc2c1=O | 5% | -4% | -45% | -2% | ? | -5%
COc1ccccc1NC(=O)Nc1ccc2c(c1)nnn2C | -7% | 13µM* | ? | ? | 12µM* | 3.2µM*
Cc1nc(SCC(=O)Nc2nccs2)c(C#N)c(C)c1C | . | ? | . | ? | 1.1µM* | 0.56µM*
Cc1cccc(C(=O)Nc2sc3c(c2C#N)CCCCC3)c1 | -8% | ? | 2µM* | 0.5µM* | 0.95µM* | 1.3µM*
Cc1ccccc1-c1n[nH]c(=S)n1/N=C/c1c(C)nn(-c2ccccc2)c1C | 3% | -9% | 14µM* | -2% | 1% | 0%
Clc1ccc(-c2nnc(SCc3nc4ccccc4[nH]3)o2)c(Cl)c1 | -4% | -2% | -26% | -3% | 0% | 1%
Cc1c(Cl)ccc2sc(NC(=O)c3ccco3)nc12 | . | ? | . | 2.8µM* | 5.4µM* | 4µM*
COc1ccc(-c2nn(C)c3sc(C(=O)Nc4cc(OC)c(OC)c(OC)c4)cc23)cc1OC | . | . | ? | . | 8.5µM* | .
Cc1cc(=O)n2nc(N3CCC(C(=O)Nc4ccc(Br)cc4F)CC3)sc2n1 | . | . | -6% | . | -8% | .
Cc1c(/C=N\NC(=O)c2csc3ccccc23)cnn1C | -1% | 8% | -2% | 2% | ? | 15%
CCN(c1ccccc1)S(=O)(=O)c1nnc(NC(=O)c2cccs2)s1 | . | . | . | . | 0.34µM* | .
Cc1cc(C(F)(F)F)c(C#N)c(SCC(=O)Nc2nc3ccccc3s2)n1 | 2% | 0.23µM* | -88% | 1.3µM* | 1.2µM* | 0.4µM*
Cc1c2cnn(-c3ccccc3)c(=O)c2c(C)n1CC(=O)NCc1ccccc1 | . | . | -5% | . | -1% | .
COc1ccccc1NC(=O)Nc1ccc(F)c(F)c1 | -23% | 1% | 28% | 12% | 17µM* | 18%
Cc1[nH]n(-c2ccccc2)c(=O)c1N=Nc1ccc(C(N)=O)cc1 | . | 0% | . | 0% | ? | 0%
CN(C)/C=N/NC(=O)c1ccc(Cl)cc1 | -3% | 0% | 14% | 1% | 0% | -4%
COc1ccc(NC(=O)c2ccco2)cc1NC(=O)c1cccc(C)c1OC | . | . | -31% | . | ? | .
COC(=O)CNC(=O)C1(C)C=CCN1C(=O)c1ccccc1 (stereo not given) | -1% | ? | 11µM* | 15% | 15µM* | ?
CCC(=O)Nc1ccc2nc(SCc3ccccc3)sc2c1 | . | . | . | . | 15µM* | .
Cc1cccn2cc(CSc3ccccc3N)nc12 | -5% | 6.5µM* | ? | 2.2µM* | 6µM* | 2.5µM*
CSc1nnc(-c2ccccc2)o1 | 10% | 14% | 10% | 1% | -4% | 9%
SMILES | KinaseGlo FLuc | ELG1 genotox | SMN2 splice up | NPC1 promoter act | FLuc modulator | Rab9 promoter act
CCOc1ccc(S(=O)(=O)N2CCN(C(=O)c3cc(C4CC4)nn3-c3ccccc3)CC2)cc1 | . | -3% | . | -3% | 1% | 0%
Cc1cccc(NC(=O)CSc2nc3ccccc3nc2N2CCOCC2)c1C | . | . | 4% | . | 1% | .
Cc1ccc(NC(=O)c2ccc(OC(=S)N3CCOCC3)cc2)cc1 | -1% | ? | 2% | ? | -12% | 2µM*
CCC(Sc1nc2ccccc2c2nc(CCn3c(C)nc4ccccc43)nn12)C(=O)Nc1ccc(F)cc1 (stereo not given) | . | . | . | . | 0% | .
CC(=O)O[C@H]1CC[C@@]2(C)C(=CC[C@@H]3[C@@H]4CC[C@H](c5cc(C(F)(F)F)n(C(C)=O)n5)[C@]4(C)CC[C@@H]32)C1 | -1%[7.66 µM] | . | -16%[9.22 µM] | . | . | .
O=C(Cc1ccc(NC(=O)N2CCSc3ncccc32)cc1)NCc1ccccc1 | . | . | . | . | -12% | .
Cc1cc(=O)oc2c(C)c(OC(C)C(=O)NCC3CCC(C(=O)O)CC3)ccc12 (stereo not given) | . | 1% | . | 6% | -1% | -1%
C=CCNC(=O)c1onc(CSc2ccc(Cl)cc2)c1C(=O)O | 2% | -2% | ? | -2% | 17µM* | 2%
O=C1N/C(=N\N=C\c2cccnc2)SC1Cc1ccc(SC(F)F)cc1 (stereo not given) | -2% | 15% | -66% | -10% | 11µM* | -12%
Cc1ccc(/C=N/Nc2ncc(Cl)cc2Cl)s1 | -4% | ? | ? | 3.5µM* | 6µM* | ?
COc1ccccc1-c1nnc(NC(=O)C(C)C)s1 | -1% | 19% | 19% | ? | ? | 12%
Cc1cccc(NC(=O)N2CC=C(c3c[nH]c4ccccc34)CC2)c1C | . | . | . | . | -18% | .
CC(C)(C)c1ccc(OCC(=O)N/N=C/c2ccsc2)cc1 | . | 0% | . | 0% | 11µM* | -2%
